Inconclusive results are not listed. A call without a number means that no potency is given here. The source made the active and inactive calls. The call rests on the fitted dose curve; in most records, active means well fitted cell-killing curve with a large enough effect in the repeat runs; inconclusive means weak or mixed curves, or effect the other way; inactive means flat fitted curve, though single readings scatter.
Potency means the concentration at half of the fitted maximal effect.

This test can be described thus: qHTS assay to identify small molecule antagonists of the constitutive androstane receptor (CAR) signaling pathway - cell viability counter screen (AID 1224837). Further: nearly all actives have a fitted effect of over 45% in size. The conditions noted are these: HepG2-CYP2B6-hCAR viability, CellTiter-Fluor, 23 h, co-treated with 50 nM CITCO; series mostly up to 92.4 µM. The text has this: National Center for Advancing Translational Sciences [NCATS]
NIH Chemical Genomics Center [NCGC]
U.S. Environmental Protection Agency [EPA]
National Institutes of Environmental Health Sciences [NIEHS]
National Toxicology Program [NTP]
U.S. Food and Drug Administration [FDA]
The constitutive androstane receptor (CAR) is a nuclear receptor which regulates multiple drug metabolizing enzymes (DMEs) and transporters. Activating CAR will generally increase the transcription and subsequent translation of CYP2B6 and CYP3A4. These two DMEs represent about 50% of the drug metabolizing potential in the body. When CAR is deactivated, the metabolizing potential in the body will decrease, subsequently increasing the toxicity in the body or lowering the therapeutic potential of a pro-drug. Recently, there have also been studies performed indicating CARs role in energy metabolism and cancer therapy. Therefore, inhibiting CARs activity could have a potential effect on diabetes and cancer. Identifying environmental toxins and compounds which modulate CAR, through the use of the Tox21 10K compound collection, will be an important step in determining the toxicity and potential therapeutic effects these factors will have on the human body. To differentiate true CAR antagonists from cytotoxic substances, the assay is multiplexed with a cell viability assay.
Tox21 Assay Protocol Summary:
A double-stable (hCAR and CYP2B6-2.2kb) transfected cell line, derived from human hepatoma (HepG2) cells, was utilized for the duration of the quantitative high-throughput screens. The HepG2-CYP2B6-hCAR cells were dispensed at 2500 cells/4 uL/well in 1536-well white solid bottom plates using a Multidrop Combi. After the assay plates were incubated at 37 C/5% CO2 for 4 hrs, 23 nL of compounds at 15 concentrations (from 5-48 columns) or positive control (from 1 to 4 columns) were transferred to the assay plates using a Pintool station. One uL of CITCO (final concentration = 50 nM) was added, using a Flying Reagent Dispenser, inside each well. After a 23 hr incubation period at 37 C/5% CO2, 1 uL of CellTiter-Fluor reagent was added into each well of the assay plates using a Flying Reagent Dispenser. The fluorescence intensity in the plates was then measured using a ViewLux plate reader.
With `COc1ccccc1Oc1c(NS(=O)(=O)c2ccc(C(C)(C)C)cc2)nc(-c2ncccn2)nc1OCCO`, the Potency entry was “inactive”.

As for `CC(O)c1ccccc1` (stereo not given), the Potency entry is “inactive”.

Consider `CC(C)(C)CC(=O)OCC(=O)[C@@]1(O)CC[C@H]2[C@@H]3CCC4=CC(=O)C=C[C@]4(C)[C@H]3[C@@H](O)C[C@@]21C`, for which the Potency result is “inactive”.

As to `C=C/C(C)=C/C/C=C(\C)CCC=C(C)C`, the Potency result is “inactive”.

Consider `C=CC(=O)[O-].C=CC(=O)[O-].[Zn+2]`, for which the Potency entry is “inactive”.

Take `CC1CC(C)C(=O)C1=O` (stereo not given): the Potency result was “inactive”.

Turning to `COc1ccccc1N1CCN(CCCCNC(=O)c2ccc(-c3ccc(C(C)=O)cc3)cc2)CC1`, the Potency entry is “inactive”.

Take `O=Cc1c2ccccc2c(Cl)c2ccccc12`: the Potency result was “inactive”.

As to `Cc1cc2c(OCC(CNC(C)(C)C)OC(=O)c3ccccc3)cccc2[nH]1` (stereo not given), the Potency entry was “inactive”.

Regarding `CCOC(=O)OC(C)OC(=O)[C@@H]1N2C(=O)[C@@H](NC(=O)[C@H](N)c3ccccc3)[C@H]2SC1(C)C` (stereo not given in full), the Potency entry is “inactive”.

`CC(C)=CCC/C(C)=C/CC/C(C)=C/C(=O)OCC(=O)[C@@]1(O)CC[C@H]2[C@@H]3CCC4=CC(=O)C=C[C@]4(C)[C@H]3[C@@H](O)C[C@@]21C`: the Potency result was “inactive”.

`C[C@H]1c2cccc(O)c2C(O)=C2C(=O)[C@]3(O)C(O)=C(C(N)=O)C(=O)[C@@H](N(C)C)[C@@H]3[C@@H](O)[C@@H]21`: the Potency result is “inactive”.

Turning to `CN1C(=O)OC(C)(C)C1=O`, the Potency entry was “inactive”.

Take `Cc1ccc(CO)cc1`: the Potency entry was “inactive”.

For `CC(=O)c1cc2ccccc2s1`, the Potency result is “inactive”.

As to `C/C=C(/C(=C/C)c1ccc(O)cc1)c1ccc(O)cc1`, the Potency result was “inactive”.

Regarding `CCC1(CO)COCOC1`, the Potency result was “inactive”.

As to `CC(=O)Nc1cc(S(=O)(=O)O)cc2cc(S(=O)(=O)O)c(N=Nc3ccccc3)c(O)c12`, the Potency was 27.3 µM (active).

In the case of `COc1ncnc(NS(=O)(=O)c2ccc(N)cc2)c1OC`, the Potency entry is “inactive”.

As to `Cc1cccc(N(C)C(=S)Oc2ccc3c(c2)CCC3)c1`, the Potency entry is “inactive”.

For the compound `COC(=O)C1=C(C)NC(C)=C(C(=O)O[C@@H]2CCCN(Cc3ccccc3)C2)[C@@H]1c1cccc([N+](=O)[O-])c1`, the Potency entry was “inactive”.

With `Nc1ncnc2c1ncn2[C@H]1CC[C@@H](CO)O1`, the Potency result is “inactive”.

With `C=CCc1ccccc1OCC(O)CNC(C)C` (stereo not given), the Potency result is “inactive”.

Take `Oc1c(I)cc(I)c2cccnc12`: the Potency entry is “inactive”.

Consider `CN1CCCC(CC2c3ccccc3Sc3ccccc32)C1` (stereo not given), for which the Potency result is “inactive”.

With `C=Cc1ccc(S(=O)(=O)O)cc1`, the Potency result is “inactive”.

For the compound `Cc1ccc(Cl)c(Nc2ccccc2C(=O)O)c1Cl`, the Potency entry is “inactive”.

For the compound `Cc1cscn1`, the Potency result is “inactive”.

On to `O=[N+]([O-])c1ccc(Nc2ccc(Nc3ccccc3)c(S(=O)(=O)O)c2)c([N+](=O)[O-])c1`, for which the Potency entry was “inactive”.

As to `CCc1ccccc1`, the Potency entry was “inactive”.

`CCCCN(CCCC)C(C(N)=O)c1ccc(OC)cc1` (stereo not given): the Potency result was “inactive”.

Turning to `Clc1cc(Cl)nc(Cl)n1`, the Potency entry is “inactive”.

For `CC1(C)[C@@H](OC(=O)CCC(=O)O)CC[C@]2(C)[C@H]3C(=O)C=C4[C@@H]5C[C@@](C)(C(=O)O)CC[C@]5(C)CC[C@@]4(C)[C@]3(C)CC[C@@H]12`, the Potency entry was “inactive”.

For the compound `CC(C)=CCC/C(C)=C/CC/C(C)=C/CCC(=O)OC/C=C(\C)CCC=C(C)C`, the Potency result is “inactive”.

For `Cc1[nH]cnc1CN1CCc2c(c3ccccc3n2C)C1=O`, the Potency entry is “inactive”.

Take `CNC(=O)c1cnn(-c2nc(N)c3ncn([C@@H]4O[C@H](CO)[C@@H](O)[C@H]4O)c3n2)c1`: the Potency entry was “inactive”.

`CCCCCC[C@@H](O)C/C=C\CCCCCCCC(=O)OCC(O)CO` (stereo not given in full): the Potency entry was “inactive”.

As to `O=C(O)CCc1nc(-c2ccccc2)c(-c2ccccc2)o1`, the Potency result was “inactive”.

Take `C=COCC(C)C`: the Potency entry was “inactive”.

As for `c1cc(N(CC2CO2)CC2CO2)ccc1Cc1ccc(N(CC2CO2)CC2CO2)cc1` (stereo not given), the Potency is 54.5 µM (active).

The values are drawn from PubChem BioAssay (Tox21).
